ERp5 block = ERp5 (human) disulfide isomerase inhibition | ERp5 insulin aggregation, absorbance 650 nm, 90 min | actives 0.05% (n = 350,000) | Q15084 | AID 651711 | inhibition, % at 9.99 µM;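 active = mean replicate inhibition above about 25%, with every replicate also reaching it, limit read from the data, passing the limit was not always enough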
Target sequence (Q15084 whole entry, looked up): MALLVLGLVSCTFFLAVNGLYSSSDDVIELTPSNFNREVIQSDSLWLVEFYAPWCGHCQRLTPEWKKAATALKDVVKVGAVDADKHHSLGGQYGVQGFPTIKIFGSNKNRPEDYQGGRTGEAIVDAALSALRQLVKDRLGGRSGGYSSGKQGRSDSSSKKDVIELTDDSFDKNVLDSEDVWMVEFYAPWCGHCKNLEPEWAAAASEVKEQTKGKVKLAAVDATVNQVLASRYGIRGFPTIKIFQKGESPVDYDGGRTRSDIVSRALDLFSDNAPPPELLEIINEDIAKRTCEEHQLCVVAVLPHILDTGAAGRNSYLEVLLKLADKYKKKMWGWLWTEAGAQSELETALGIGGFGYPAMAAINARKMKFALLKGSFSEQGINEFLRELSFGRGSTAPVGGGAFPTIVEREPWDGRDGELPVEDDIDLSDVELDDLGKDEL
CaV13 FRET inh = Primary screen for inhibitors of IQ motif and Ca2+-dependent inactivation inhibitor domain binding in CACNA1D, Förster resonance energy transfer in living cells, …; HEK cells, CFP/YFP FRET ICDI-IQ, plate reader, 10 min; percent FRET-ratio fall versus neutral wells; inhibition, % at 12.3 µM; actives 0.098% (n = 340,000);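 active = mean replicate inhibition of at least 30% and at least 1% of replicates passing that level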;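 note: 0% = median of the neutral control wells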
PGC1a acetyl inh = modulators of PGC1a acetylation | U2OS PGC1a acetylation, AlphaScreen anti-acetyl-lysine; with virally co-expressed GCN5 acetyltransferase | inhibition, % at 15.6 µM | actives 0.17% (n = 350,000) | AID 651687;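 active = every replicate shows inhibition of at least 40%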;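 note: 0% = neutral control wells and 100% = positive control wells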
ERAP1 inh = ERAP1 (human) enzyme inhibition | Q9NZ08 | recombinant ERAP1, Leu-AMC fluorescence, 60 min | inhibition, % at 10.7 µM | actives 0.15% (n = 340,000);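 active = mean replicate inhibition of at least 30%, or all replicates individually reaching that 30% level; inactive = mean below 30% and not every replicate reaching it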;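 note: 0% = neutral control wells and 100% = L-leucinethiol positive control wells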
PglD DTNB = blocks C. jejuni PglD acetyltransferase activity; purified PglD enzyme, DTNB colorimetric CoA detection; inhibition, % at 12.5 µM; actives 0.098% (n = 360,000); AID 602405; in the data active = inhibition above about 16%, passing the limit was not always enough
PDI turbidity = inhibitors of human protein disulfide isomerase; PDI insulin aggregation turbidity, A650, 90 min; inhibition, % at 10 µM; actives 0.052% (n = 350,000); AID 588391;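 active = mean inhibition across replicates of 30% or more, whatever share of single replicates reach that level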
Numbers without * were called inactive; i = inactive; / = no result shown; + = active, no number; ! = a repeat was not active. Shown are actives, neighbours in structure and some others; about 0.46% of the full set was active somewhere.

SMILES	ERp5 block	CaV13 FRET inh	PGC1a acetyl inh	ERAP1 inh	PglD DTNB	PDI turbidity
CC(=O)N1CCCCN2[C@@H](CO)[C@H](c3ccc(Br)cc3)[C@@H]2C1	4	/	2	3	1	/
O=C(/C=C/c1cccc(O)c1)c1cccnc1	-2	-5	/	2	/	2
CC(=O)NNc1cc(N2CCOCC2)nc(N2CCOCC2)n1	1	+	/	-1	0	/
O=C(CSc1nnc2ccc(-c3ccc(F)cc3)nn12)NCC1CCCO1 (stereo not given)	-13	-4	/	-1	/	-9
C[C@H](NC(=O)[C@H]1[C@H](CO)[C@H]2Cn3c(cccc3=O)[C@@H]1N2C(=O)C1CCCC1)c1ccccc1	-3	/	/	2	9	/
CNC[C@H]1OCCCC[C@H](C)Oc2ccc(NC(=O)CCC(F)(F)F)cc2C(=O)N([C@@H](C)CO)C[C@H]1C	/	/	-3	/	/	/
N#C[C@H]1[C@H](c2ccc(C#CC3CCCC3)cc2)[C@H](CO)N1C(=O)Cc1ccccn1	-1	/	59*	2	/	/
COc1ccc2c3c([nH]c2c1)[C@H](CO)N(C(=O)C1CCOCC1)CC31CN(Cc2cccc(F)c2)C1	-5	/	5	1	/	/
CCC(=O)Nc1ccc2c(c1)OC[C@H](C)N(C(C)=O)C[C@@H](C)[C@H](OC)CN(C)C2=O	-3	/	18	2	/	/
CCOc1ccc(N)c(SSc2cc(OCC)ccc2N)c1	1	-19	/	38*	3	-5
CC=Cc1ccc2n(c1=O)C[C@@H]1[C@@H](CO)[C@H](C(=O)NCCC)[C@H]2N1Cc1cccnc1 (mixture of isomers)	-8	/	-7	3	2	/
COC(=O)CC1OCC=C2CN3CCC45C6=CC(=O)C(=O)C([N+](=O)[O-])=C6NC4C1C2CC35 (stereo not given)	19	-4	10	-2	-2	85*
COCCCNC(=S)N1CCCN(c2nc3cc(C)c(C)cc3cc2C#N)CC1	2	/	-11	4	-8	9
Cc1nn(C)c2ncc(C(=O)c3ccccc3O)cc12	0	-4	5	1	2	1
CCC(=O)N1CC[C@@H]2[C@H]1c1cc(-c3ccc(F)cc3)ccc1N[C@@H]2CO	6	/	-10	2	2	/
CCCn1c(-c2ccccc2)cc(SC)c(C#N)c1=O	-4	-4	93*	-5	/	-4
CC(C)Cc1nc(N2CCN(C(=O)c3ccccc3)CC2)c(C#N)c2c1CCC2	/	-5	/	/	2	4
CC1(C)Oc2ccc3ccc(=O)oc3c2-c2cnoc21	0	-2	12	56*	1	/
CC1Cc2ccccc2N1C(=O)COc1ccc2c(c1)OCO2 (stereo not given)	-1	-4	-6	31*	1	5
COC(=O)C1=CN(C)C=C(C(=O)OC)C1c1ccccc1Cl	/	36*	-8	/	-6	7
O=c1oc2ccc(Cl)cc2cc1-c1ccccc1	/	-3	/	/	/	-2
CCCCCCCCC(=O)O	/	/	66*	/	3	/
COc1ccc2c3c([nH]c2c1)[C@@H](CO)N(CC1CCOCC1)CC31CN(C(=O)C2CC2)C1	3	/	/	1	/	/
CN1C(=O)c2cc(NC(=O)Cc3cccs3)ccc2OC[C@H]2O[C@H](CC(=O)NCCc3ccncc3)CC[C@H]21	-4	/	/	-4	0	/
O=C1c2c(O)ccc(O)c2C(=O)c2c(NCCNCCO)ccc(NCCNCCO)c21	-6	-3	9	39*!	3	-11
SMILES	ERp5 block	CaV13 FRET inh	PGC1a acetyl inh	ERAP1 inh	PglD DTNB	PDI turbidity
C[C@H](CO)N1C[C@H](C)[C@@H](CN(C)C(=O)Nc2ccccc2)Oc2ccc(NC(=O)c3ccncc3)cc2C1=O	0	-5	5	65*!	0	0
O=C(CN1CCOCC1)N/N=C/c1ccc(-c2ccc(C(=O)O)cc2)o1	6	-1	15	93*	/	6
CC(C)n1c(=O)[nH][nH]c1=S	2	-4	6	85*	-1	-2
CC1(CC(=O)N/N=C/c2ccc(-c3ccc(C(=O)O)cc3)o2)OCCO1	-4	-7	8	10	3	3
CCN(CC)CCNC(=O)c1ccc(NC(=O)c2ccc(-n3cncn3)c([N+](=O)[O-])c2)cc1	-1	-6	/	100*	/	-3
O=C(c1ccccc1Cl)N1CCNCC1	/	/	67*	/	/	-1
C[C@@H]1CN([C@@H](C)CO)C(=O)c2cc(NC(=O)c3ccncc3)ccc2O[C@@H]1CN(C)Cc1ccc(Oc2ccccc2)cc1	0	/	-12	0	-2	/
CCCNC(=O)Nc1ccc2c(c1)C(=O)N(C)C[C@H](OC)[C@@H](C)CN(C(=O)c1ccccc1F)[C@H](C)CO2	1	/	-7	/	-2	/
COc1ccc(-c2cnc3c(c2)C(=O)N([C@H](C)CO)C[C@@H](C)[C@@H](CN(C)C(=O)Nc2c(C)noc2C)O3)cc1	0	/	43*	0	-6	/
C[C@@H]1CCCCO[C@H](CN(C)C(=O)Nc2ccccc2)[C@@H](C)CN([C@H](C)CO)C(=O)c2cc(NC(=O)c3ccccc3)ccc2O1	1	/	-3	2	2	/
COc1ccc2c3c([nH]c2c1)[C@H](CO)N(C(C)=O)CC31CN(C(=O)c2cccc(F)c2)C1	/	/	0	/	/	/
Cn1cnc(S(=O)(=O)N2CCCCN3[C@@H](CO)[C@@H](c4ccc(-c5ccccc5F)cc4)[C@@H]3C2)c1	0	/	-9	0	-6	/
CS(=O)(=O)c1ccc(N)c(SSc2cc(S(C)(=O)=O)ccc2N)c1	-6	-9	2	39*	1	3
N=c1c(C(=O)NCC2CCCO2)cc2c(=O)n3ccccc3nc2n1Cc1ccc(Cl)cc1 (stereo not given)	1	94*	/	i	-9	2
S=c1[nH]nc(NCCCN2CCOCC2)s1	-6	-6	/	86*	/	-4
COc1ccccc1-c1cnc2c(c1)C(=O)N([C@@H](C)CO)C[C@H](C)[C@H](CN(C)C(=O)c1ccccc1)O2	/	/	4	/	1	/
CN(C)c1ccc(C=c2c3cc(O)ccc3n3c2cc(-c2ccccc2)[n+]3C)cc1	-5	-11	/	56*	/	0
CCOC(=O)C1=C(C)NC(C)=C(C(=O)OCC)C1C(=O)OCC(=O)N1CCCCC1C (stereo not given)	2	-2	4	5	-3	-11
O=C(NC1CCS(=O)(=O)C1)/C(=C\c1ccccc1)NC(=O)c1ccccc1 (stereo not given)	/	-4	/	/	/	3
CN1CCN(C(=O)C2=C[C@H](c3ccccc3)C[C@H](OCCCCO)O2)CC1	2	/	/	1	4	/

Screening results deposited in PubChem by Broad Institute.
